Compounds with a hit are over-represented: about 5.4% of the library has one in this group of screens.
A3G deaminase: APOBEC3G DNA deaminase inhibitors, primary screen, biochemical, fluorescence, single-stranded DNA substrate, uHTS; hit rate 0.28% among 330,000; inhibition, % at 20 µM; recombinant A3G, ssDNA deamination FAM/TAMRA fluorescence;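 active = inhibition of at least 40% at 20 µM, with no more than 30% in the related APOBEC3A deaminase screen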;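 note: plate controls were DMSO wells with A3G for no effect and wells lacking A3G enzyme for full effect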
Target sequence (Q9HC16 whole entry, looked up): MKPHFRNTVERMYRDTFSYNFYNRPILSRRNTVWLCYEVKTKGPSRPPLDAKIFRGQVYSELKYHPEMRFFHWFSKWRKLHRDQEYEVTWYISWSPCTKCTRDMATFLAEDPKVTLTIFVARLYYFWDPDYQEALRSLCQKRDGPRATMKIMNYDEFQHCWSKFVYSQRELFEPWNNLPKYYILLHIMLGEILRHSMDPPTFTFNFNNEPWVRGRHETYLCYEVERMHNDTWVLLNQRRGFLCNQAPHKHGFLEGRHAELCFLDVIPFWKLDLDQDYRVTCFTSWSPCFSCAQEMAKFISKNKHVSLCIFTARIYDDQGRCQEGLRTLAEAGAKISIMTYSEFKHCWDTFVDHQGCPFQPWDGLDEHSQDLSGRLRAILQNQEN
aDG glyco up: activators of alpha-DG glycosylation, primary screen, uHTS, Pro5-aDG cells, AlphaScreen | alpha-DG glycosylation AlphaScreen (IIH6); 0% Pro5, 100% B10-LARGE cell signal | activation, % at 10 µM | hit rate 0.22% among 360,000 | AID 624168, 2012;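 active = activation of at least 8% versus controls, or a plate z-score of at least 8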;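 note: Pro5 are CHO cells carrying HIG-tagged alpha-DG that lacks glycosylation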
PHOSPHO1 inh: PubChem AID 1565; Phosphoethanolamine/phosphocholine phosphatase (Homo sapiens), Q8TCT1; recombinant PHOSPHO1, absorbance phosphatase assay; inhibition, % at 13.3 µM; hit rate 1.1% among 290,000; in the data active = inhibition above about 60%
rCAG binder: binders of r(CAG) RNA repeats, primary screen, biochemical, fluorescence; hit rate 1.3% among 370,000; r(CAG) RNA repeat, TO-PRO-1 dye displacement fluorescence; inhibition, % at 3 µM;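 active = inhibition above the plate cutoff, the mean of all test compounds on that plate plus 3 SD, cut at about 35% in these data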;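 note: 0% = DMSO alone and 100% = 100 µM mitoxantrone as full dye displacement; higher means more dye released from RNA so lower well fluorescence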
ALR H2O2 inh: inhibitors of human ALR sulfhydryl oxidase, primary screen, biochemical, H2O2 detection, HRP-luminol luminescence, single point. FAD-linked sulfhydryl oxidase ALR (Homo sapiens), P55789. purified ALR, DTT oxidation. inhibition, % (concentration not given with the values). hit rate 3.8% among 290,000;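 active = mean replicate inhibition above about 79%, with every replicate also reaching it, limit read from the data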
APOBEC3A inh: APOBEC3A ssDNA deaminase inhibitors, primary screen, selectivity assay for APOBEC3G inhibitor project, biochemical, FAM/TAMRA oligo cleavage fluorescence; AID 493011, 2011; recombinant A3A, FAM/TAMRA ssDNA deamination fluorescence; hit rate 0.41% among 330,000; DNA dC->dU-editing enzyme APOBEC-3A (Homo sapiens), P31941; inhibition, % at 20 µM;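 active = at least 40% inhibition at 20 µM here, with at most 30% in a related deaminase screen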;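 note: plate controls were A3A with DMSO for no effect and wells lacking A3A enzyme for full effect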
Target sequence (P31941 whole entry, looked up): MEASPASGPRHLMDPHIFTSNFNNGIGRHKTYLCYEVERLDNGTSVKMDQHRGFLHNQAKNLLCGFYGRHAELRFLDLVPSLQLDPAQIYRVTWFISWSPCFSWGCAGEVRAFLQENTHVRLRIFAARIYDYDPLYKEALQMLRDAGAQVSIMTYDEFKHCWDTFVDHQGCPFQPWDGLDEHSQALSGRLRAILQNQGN
An asterisk follows results filed as active; ? = inconclusive; nt = not tested or not shown.

SMILES	A3G deaminase	aDG glyco up	PHOSPHO1 inh	rCAG binder	ALR H2O2 inh	APOBEC3A inh
CCn1c(=S)sc2c(=O)[nH]c(SCC(=O)Nc3cc(OC)ccc3OC)nc21	-3.3	0.0	1.8	75.7*	-2.9	-4.8
COc1cc(Cl)ccc1OC1(C)CCN(Cc2cccc(OC)c2OC)C1 (configuration not stated)	nt	-0.3	nt	-2.6	nt	nt
CC(C)c1ccc2c(c1)C(=O)NC(C)(C)C2	-1.5	0.0	6.4	-1.4	92.3*	1.0
CCOC(=O)c1csc(NC(=O)C2CCCN(S(=O)(=O)c3ccc([N+](=O)[O-])cc3)C2)n1 (configuration not stated)	nt	nt	nt	3.4	nt	nt
CCc1[nH]nc(C(=O)N2CCCC(Nc3ccc(C(C)C)cc3)C2)c1C (configuration not stated)	-5.8	0.4	17.6	-12.3	95.0*	-2.4
CCc1nnc(NC(=O)CSc2nnc(C)c(=O)n2N)s1	7.1	-0.3	9.8	0.4	94.8*	1.2
O=C(COc1ccccc1)N1CCN=C1SCc1ccccc1	-2.5	-0.2	19.5	-3.1	nt	-1.0
CCN(CC)CC(O)CNc1ccnc2c(Cl)ccc(Cl)c12 (configuration not stated)	nt	0.1	nt	2.9	nt	nt
COc1ccc(N2CCN(C(=O)CCCn3nnnc3CN3CCOCC3)C(C)C2)cc1 (configuration not stated)	7.3	0.0	46.5	-8.1	99.0*	0.6
NC(=O)C1C(c2ccccc2)=C1c1ccccc1	-0.9	0.4	2.6	0.2	96.6*	1.7
CCCc1nnc(NC(=O)Cn2c(=O)oc3ccccc32)s1	8.5	-0.1	-18.6	1.9	-4.2	4.0
COCCn1c(C)cc(C(=O)COC(=O)c2ccc3c(c2)NC(=O)CS3)c1C	1.4	-0.3	-4.6	1.2	97.7*	2.2
CCCc1nnc(NC(=O)Cn2c(=O)oc3cc(Br)ccc32)s1	5.1	0.0	99.8*	6.4	-10.3	38.7
Fc1ccccc1Cn1c2[n+](c3ccc(C(F)(F)F)cc31)CCCCC2	17.7	-0.2	-35.4	-1.5	nt	37.9
CCCC[C@H]1C2CC(OC(=O)Nc3cccc(F)c3)C(C2)[C@H]2CCCCN21 (some centres not stated)	nt	nt	nt	-1.9	nt	nt
CS(=O)(=O)c1ccc2nc(NC(=O)c3cccc([N+](=O)[O-])c3)sc2c1	-4.9	-0.1	13.8	19.2	nt	-0.4
Cc1ccc2c(c1)Oc1ccc(NC(=O)CCl)cc1C(=O)N2	-3.3	-0.6	-19.6	5.3	93.3*	0.8
O=C(C1CCOCC1)N1CCCC(N2CCN(c3ccc(F)cc3)CC2)C1 (configuration not stated)	-4.6	-0.1	35.5	-3.0	94.3*	-8.6
N#CC(C#N)=C(N)/C(C#N)=C/c1cc(O)c(O)c(O)c1	-9.1	0.2	nt	11.4	96.2*	-0.8
O=C(NC1CCCC1)[C@@H]1CCCN1C(=O)[C@@H](NS(=O)(=O)c1ccc(F)cc1F)C1CCCCC1	nt	nt	nt	0.4	nt	nt
O=C(CCN1CCOCC1)c1ccc(Cl)cc1	-6.2	0.1	36.8	1.6	96.3*	-3.1
CC(=O)c1ccc(-n2c(-c3cc(-c4ccco4)[nH]n3)n[nH]c2=S)cc1	37.3	1.1	96.9*	11.0	?	1.6
O=C(Nc1cc(C(F)(F)F)ccc1N1CCOCC1)C1Cc2ccccc2CN1C(=O)c1ccco1 (configuration not stated)	4.6	0.1	65.2*	12.8	-8.4	11.1
CCCCCc1c2c(cc(O)c1C(=O)O)OC(=O)c1c(cc(OC)cc1C(=O)CCCC)O2	-8.1	0.0	27.7	nt	98.3*	25.7
COc1ccc(/C=N/NC(=O)c2ccoc2C)cc1O	1.7	0.2	1.4	-0.4	99.4*	-0.8
SMILES	A3G deaminase	aDG glyco up	PHOSPHO1 inh	rCAG binder	ALR H2O2 inh	APOBEC3A inh
COCCCNC(=O)c1cc2c(-c3ccc(Cl)cc3)nn(C)c2s1	2.9	-0.2	-25.8	-0.7	-22.6	2.6
COC(=O)C1=C(C(=O)OC)C2CCCC1C1N=NN(c3ccccc3)C21 (configuration not stated)	nt	nt	nt	0.2	nt	nt
Cc1ccc(C(=O)N2CCCC(Nc3ccc(F)c(F)c3)C2)cn1 (configuration not stated)	-4.1	-0.4	17.0	-5.4	13.7	-2.5
COc1ccc(Cl)cc1NC(=S)NNC(=O)c1cccnc1	-4.9	-0.3	-9.7	27.1	88.9*	-4.0
COc1ccccc1N1CCN(/N=C/c2ccc(O)c(O)c2)CC1	7.7	nt	36.7	4.6	99.6*	-5.1
CC(=O)Nc1cccc(-c2csc(C(O)c3ccc(F)c(F)c3)n2)c1 (configuration not stated)	nt	0.3	nt	3.0	nt	nt
Cc1ccc(-c2nc3ncccn3c2NC(=O)Nc2ccc(OC(F)(F)F)cc2)cc1	nt	nt	nt	10.7	nt	nt
CC(=O)N1CCc2cc(S(=O)(=O)NCCC(=O)N(C)Cc3ccccc3F)ccc21	nt	nt	nt	5.0	nt	nt
COc1cc(Nc2c3c(nc4ccccc24)CCC3)cc(OC)c1OC	-7.2	-0.3	11.4	-2.1	98.8*	-3.3
O=C(CSc1nnc(C2CCCCC2)n1Cc1ccccc1)NCc1ccco1	2.1	0.5	75.5*	-3.0	8.1	4.9
Cc1ccc([C@H]2N[C@]3(CCCN(Cc4ccc(C(F)(F)F)cc4)C3=O)[C@H]3C(=O)N(C)C(=O)[C@@H]23)cc1	nt	-0.1	nt	1.0	nt	nt
CCOc1ccc(NC(=O)CN2CCCN(c3ccc(OC)cc3)CC2)cc1	nt	nt	nt	-0.4	nt	nt
Nc1cc(S(=O)(=O)Nc2ccccc2Cl)ccc1N1CCOCC1	-8.3	0.5	-12.6	7.8	45.3	-1.9
O=C(CSc1ncn[nH]1)N1N=C2/C(=C/c3ccco3)CCCC2C1c1ccco1 (configuration not stated)	-5.8	0.2	87.4*	2.3	-6.7	1.9
CCOC(=O)N1CCN(S(=O)(=O)c2ccc(C(=O)N(CCN(CC)CC)c3nc4c(C)cccc4s3)cc2)CC1	-3.7	-0.1	14.2	-0.7	5.9	0.3
Cc1ccc(-c2nc(CSCC(=O)NCCN3CCN(Cc4ccccc4)CC3)c(C)o2)cc1	-4.2	2.8	15.5	-11.0	99.1*	-0.2
COCC(C)n1c(C)cc(C(=O)CSc2ccc(NC(C)=O)cc2)c1C (configuration not stated)	-8.4	-0.1	34.9	-2.4	98.5*	-2.7

Compound activity: PubChem, several laboratories
